Data on eight compounds can be found in PubChem BioAssay (Tox21).

Assay [1] is described as follows: qHTS assay to identify aromatase inhibitors - cell viability counter screen (AID 743084).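 Also: cells stimulated with testosterone during compound exposure; nearly all actives have a fitted effect of over 55% in size.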 Also: potency is read from the fitted curve at half-maximal effect. In general terms: qHTS replaces the single test concentration by a dilution series.
Assay [2] concerns the target Aryl hydrocarbon receptor (Homo sapiens) (UniProt P35869). The experiment in a line: qHTS assay to identify small molecule that activate the aryl hydrocarbon receptor (AhR) signaling pathway (AID 743085). Also: nearly all actives have a fitted effect of over 15% in size. Also: potency is read from the fitted curve at half-maximal effect.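 As to activation: HG2L7.5c1 human HepG2 liver cells with stably integrated DRE-driven firefly reporter; series mostly up to about 70 µM.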 In short, it runs like this:
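A multiplexed format paired cell viability (CellTiter-Fluor fluorescence) with AhR-dependent luciferase output (ONE-Glo luminescence) in the same wells of HepG2 DRE-luc cells after 24 h compound exposure at 37C.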

Assay [3] in a line: qHTS assay to identify small molecule that activate the aryl hydrocarbon receptor (AhR) signaling pathway - cell viability counter screen (AID 743086). Also: nearly all actives have a fitted effect of over 45% in size. Also: potency is read from the fitted curve at half-maximal effect. Summed up: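 HepG2-AhR-luc (HG2L7.5c1) cells, 4000/well, were preincubated 5 h at 37C, exposed to compound in qHTS format for 24 hr at 37C, then given CellTiter-Fluor for 30 min; viability was read as fluorescence in the reporter wells.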

Assay [4] has as its target Peroxisome proliferator-activated receptor gamma (Homo sapiens) (UniProt P37231). The experiment in a line: qHTS assay to identify small molecule agonists of the peroxisome proliferator-activated receptor gamma (PPARg) signaling pathway (AID 743094; active = well fitted activation curve with a large enough effect in the signal ratio in the repeat runs, not every such curve was filed as active; the % refers to the signal ratio). In short, it runs like this: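 Beta-lactamase FRET fluorescence was the read-out after a 1 h room-temperature substrate step, following 17 h compound treatment at 37C of HEK293H cells expressing a UAS-driven bla reporter responsive to PPARg.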

Assay [5] has the same target. The assay can be described thus: qHTS assay to identify small molecule antagonists of the peroxisome proliferator-activated receptor gamma (PPARg) signaling pathway (AID 743191; calls by dose curve; also: nearly all actives have a fitted effect of over 30% in size; also: potency is read from the fitted curve at half-maximal effect). In short, it runs like this:
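GeneBLAzer PPARg UAS-bla HEK293H cells carrying a UAS-driven beta-lactamase reporter were plated at 3000 cells/well, preincubated 5 h at 37C, then given compound for 17 h at 37C; LiveBLAzer B/G FRET substrate was read after 1 h at room temperature.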

Assay [6] is described as follows: qHTS assay to identify small molecule antagonists of the peroxisome proliferator-activated receptor gamma (PPARg) signaling pathway - cell viability counter screen (AID 743194). Also: nearly all actives have a fitted effect of over 55% in size. Also: potency is read from the fitted curve at half-maximal effect. The settings on record: Potency: co-treated with 50 nM rosiglitazone unless noted. In short, it runs like this: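 PPARg-UAS-bla HEK293H cells were plated, rested 5 h at 37 C, then treated with compounds plus rosiglitazone (50 nM final) for 17 h at 37 C; viability was then read by CellTiter-Glo luminescence after 30 min at room temperature.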

Assay [7] can be described thus: qHTS assay for small molecule agonists of the antioxidant response element (ARE) signaling pathway (AID 743202; active = well fitted activation curve with a large enough effect in the signal ratio in the repeat runs, not every such curve was filed as active; the % refers to the signal ratio). In short, it runs like this:
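Compounds delivered in DMSO to ARE-bla HepG2 cells (2,000 cells/well, pre-incubated 5 h) and left 16 h at 37 C. LiveBLAzer B/G FRET substrate then added for 2 h at RT before fluorescence reading.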

Assay [8] can be described thus: qHTS assay for small molecule agonists of the antioxidant response element (ARE) signaling pathway - cell viability counter screen (AID 743203; calls by dose curve; also: nearly all actives have a fitted effect of over 55% in size; also: potency is read from the fitted curve at half-maximal effect). In short, it runs like this:
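HepG2 cells carrying ARE-driven beta-lactamase; 2,000 cells/well; 5 hrs plating; compound pinned from DMSO; 16 hrs 37C/5% CO2; CellTiter-Glo added; 30 min RT; luminescence.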

Assay [9] is described as follows: qHTS assay for small molecule activators of the heat shock response signaling pathway - cell viability counter screen (AID 743209). Also: nearly all actives have a fitted effect of over 50% in size. Also: potency is read from the fitted curve at half-maximal effect. Summed up: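 Luminescence from CellTiter-Glo, added after the beta-lactamase FRET read, gave the viability signal. Cells were HSE-bla HeLa treated with DMSO-dissolved compounds for 5 h at 37 C following overnight plating.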
Assay [10] is described as follows: qHTS assay for small molecule activators of the heat shock response signaling pathway (AID 743210; active = well fitted activation curve with a large enough effect in the signal ratio in the repeat runs, with a control signal flat, not every such curve was filed as active; the % refers to the signal ratio;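 also: HeLa cells with beta-lactamase reporter driven by heat shock elements; series mostly up to about 63 µM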). In short, it runs like this:
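Reporter gene assay: HeLa cells stably bearing an HSE-bla construct, compound treatment 5 h at 37 C, LiveBLAzer substrate 2.5 h at RT, fluorescence intensity.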

Assay [11] can be described thus: qHTS assay to identify small molecule agonists of the peroxisome proliferator-activated receptor delta (PPARd) signaling pathway - cell viability counter screen (AID 743211). Also: nearly all actives have a fitted effect of over 55% in size. Also: potency is read from the fitted curve at half-maximal effect. Summed up:
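Tox21 library compounds, delivered in DMSO, were incubated 17 h with PPARd-bla HEK293H cells; cytotoxicity was taken from CellTiter-Glo luminescence read 30 min after reagent addition.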

The nature of assay [12]: qHTS assay to identify small molecule antagonists of the peroxisome proliferator-activated receptor delta (PPARd) signaling pathway - cell viability counter screen (AID 743213). Also: nearly all actives have a fitted effect of over 50% in size. Also: potency is read from the fitted curve at half-maximal effect. In short, it runs like this: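 Cytotoxicity counter screen: CellTiter-Glo luminescence read 30 min after addition, in the same wells as the reporter assay. There, PPARd UAS-bla HEK293H cells (3000/well) were treated 17 h at 37 C with compound and 300 nM L165041.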

Assay [13] in a line: qHTS assay to identify small molecule agonists of the farnesoid-X-receptor (FXR) signaling pathway - cell viability counter screen (AID 743218). Also: nearly all actives have a fitted effect of over 45% in size. Also: potency is read from the fitted curve at half-maximal effect. Summed up: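 HEK 293T FXR-bla cells; 5 h pre-incubation, 16 h compound exposure at 37 C; LiveBLAzer substrate 2 h RT, then CellTiter-Glo 30 min RT, luminescence.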
Assay [14] in a line: qHTS assay to identify small molecule antagonists of the farnesoid-X-receptor (FXR) signaling pathway - cell viability counter screen (AID 743221; active = well fitted cell-killing curve with a large enough effect in the repeat runs, not every such curve was filed as active; also: nearly all actives have a fitted effect of over 50% in size; also: potency is read from the fitted curve at half-maximal effect). In short, it runs like this: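 Cytotoxicity is taken from ATP luminescence (CellTiter-Glo, 30 min, room temperature) in FXR-bla HEK 293T cells previously incubated 16 h at 37 C with compound and chenodeoxycholic acid at 50 uM final.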

The target in assay [15] is Peroxisome proliferator-activated receptor delta (Homo sapiens) (UniProt Q03181). The experiment in a line: qHTS assay to identify small molecule agonists of the peroxisome proliferator-activated receptor delta (PPARd) signaling pathway (AID 743212; calls by dose curve). Summed up: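 A PPARd-bla HEK293H line with beta-lactamase under an Upstream Activator Sequence is treated with compounds at 37 C. Substrate loading for 2 h at room temperature precedes the fluorescence measurement.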
Chain of Peroxisome proliferator-activated receptor delta (Homo sapiens) (Q03181 whole entry, looked up): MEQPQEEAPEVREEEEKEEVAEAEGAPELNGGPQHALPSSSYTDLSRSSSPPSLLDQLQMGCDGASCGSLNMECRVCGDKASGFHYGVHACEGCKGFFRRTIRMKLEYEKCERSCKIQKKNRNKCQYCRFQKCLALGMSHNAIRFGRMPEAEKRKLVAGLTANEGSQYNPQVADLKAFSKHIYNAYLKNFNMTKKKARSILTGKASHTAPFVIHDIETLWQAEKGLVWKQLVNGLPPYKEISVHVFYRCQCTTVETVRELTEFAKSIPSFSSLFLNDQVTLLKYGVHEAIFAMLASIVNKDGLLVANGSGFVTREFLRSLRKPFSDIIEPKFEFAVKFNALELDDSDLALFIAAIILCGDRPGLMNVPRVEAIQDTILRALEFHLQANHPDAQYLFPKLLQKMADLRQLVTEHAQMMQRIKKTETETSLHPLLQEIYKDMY

Assay [16] shares this target. The experiment in a line: qHTS assay to identify small molecule antagonists of the peroxisome proliferator-activated receptor delta (PPARd) signaling pathway (AID 743215; active = well fitted inhibition curve with a large enough effect in the signal ratio in the repeat runs, not every such curve was filed as active; the % refers to the signal ratio;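 also: cells stimulated with agonist L165041 at 300 nM final during compound exposure; series mostly up to about 62 µM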). In short, it runs like this: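 Read-out is beta-lactamase FRET fluorescence, measured 2 h after substrate addition at room temperature. Beforehand, UAS-bla HEK293H cells carrying the PPARd reporter were exposed to compounds with L165041 at 300 nM final for 17 h at 37 C.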

Assay [17] deals with Bile acid receptor (Homo sapiens) (UniProt Q96RI1). The experiment in a line: qHTS assay to identify small molecule antagonists of the farnesoid-X-receptor (FXR) signaling pathway (AID 743217; active = well fitted inhibition curve with a large enough effect in the signal ratio in the repeat runs, not every such curve was filed as active; the % refers to the signal ratio). Summed up: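 HEK 293T FXR-UAS-bla, 5000 cells/well; compound + CDCA 50 uM final; 16 h, 37 °C; B/G FRET substrate 2 h RT; fluorescence.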
Chain of Bile acid receptor (Homo sapiens) (Q96RI1 whole entry, looked up): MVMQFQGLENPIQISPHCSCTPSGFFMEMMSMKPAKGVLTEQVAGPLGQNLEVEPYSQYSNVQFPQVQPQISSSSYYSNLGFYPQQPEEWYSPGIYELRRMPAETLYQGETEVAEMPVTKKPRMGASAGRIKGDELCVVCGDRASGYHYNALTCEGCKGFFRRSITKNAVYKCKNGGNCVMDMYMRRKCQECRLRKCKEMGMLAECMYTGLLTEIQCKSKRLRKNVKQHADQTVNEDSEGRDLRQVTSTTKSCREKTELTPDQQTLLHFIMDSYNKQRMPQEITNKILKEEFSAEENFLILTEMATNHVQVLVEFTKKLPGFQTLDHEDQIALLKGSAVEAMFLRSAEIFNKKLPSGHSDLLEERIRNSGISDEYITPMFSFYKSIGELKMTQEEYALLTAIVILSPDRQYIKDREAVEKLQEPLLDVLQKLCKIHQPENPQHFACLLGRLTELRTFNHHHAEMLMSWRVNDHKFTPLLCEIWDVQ
Assay [18] shares this target. The experiment in a line: qHTS assay to identify small molecule agonists of the farnesoid-X-receptor (FXR) signaling pathway (AID 743220; active = well fitted activation curve with a large enough effect in the signal ratio in the repeat runs, not every such curve was filed as active; the % refers to the signal ratio). In short, it runs like this:
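Beta-lactamase reporter under UAS control in GeneBLAzer FXR HEK 293T cells (5000/well) measured with LiveBLAzer FRET substrate after 2 h at room temperature. Compound exposure lasted 16 h at 37C.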

In assay [19] the target is Vitamin D3 receptor (Homo sapiens) (UniProt P11473). The experiment in a line: qHTS assay to identify small molecule agonists of the vitamin D receptor (VDR) signaling pathway (AID 743222; calls by dose curve). Summed up: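 VDR-bla cells, 2,000/well; 4 h preincubation 37C; cpd (DMSO) 16 h; LiveBLAzer B/G substrate 2 h RT; fluorescence intensity read.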
Chain of Vitamin D3 receptor (Homo sapiens) (P11473 whole entry, looked up): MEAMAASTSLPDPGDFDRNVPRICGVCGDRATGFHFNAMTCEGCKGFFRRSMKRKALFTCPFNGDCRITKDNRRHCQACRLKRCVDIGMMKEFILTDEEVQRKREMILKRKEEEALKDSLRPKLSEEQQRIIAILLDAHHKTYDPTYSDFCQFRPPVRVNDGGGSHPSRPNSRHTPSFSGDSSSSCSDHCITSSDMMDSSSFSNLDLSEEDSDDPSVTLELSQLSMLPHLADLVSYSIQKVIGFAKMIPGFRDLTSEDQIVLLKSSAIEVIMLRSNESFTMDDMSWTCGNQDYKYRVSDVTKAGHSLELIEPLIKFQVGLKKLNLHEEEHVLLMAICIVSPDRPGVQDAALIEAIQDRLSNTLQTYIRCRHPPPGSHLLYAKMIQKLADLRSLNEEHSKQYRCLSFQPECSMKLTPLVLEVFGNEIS
For assay [20] the target is unchanged. The assay can be described thus: qHTS assay to identify small molecule antagonists of the vitamin D receptor (VDR) signaling pathway (AID 743223; active = well fitted inhibition curve with a large enough effect in the signal ratio in the repeat runs, not every such curve was filed as active; the % refers to the signal ratio). Summed up:
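Quantitative HTS in VDR-bla reporter cells stimulated with 1alpha,25-dihydroxyvitamin D3, 3 nM final. Compound exposure 16 h, 37C, 5% CO2. Read-out: beta-lactamase FRET substrate fluorescence, 2 h RT.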

Results filed as inconclusive are left out. Active and inactive are the calls of the source. Unless noted, calls follow the shape of the dose curve; as a rule, active = well fitted curve in the direction sought with a large enough effect in the repeat runs; inconclusive = weak or mixed curves; inactive = no such curve, though single readings can be large; an effect the other way counts as inactive or inconclusive.

Chain of Aryl hydrocarbon receptor (Homo sapiens) (P35869 whole entry, looked up): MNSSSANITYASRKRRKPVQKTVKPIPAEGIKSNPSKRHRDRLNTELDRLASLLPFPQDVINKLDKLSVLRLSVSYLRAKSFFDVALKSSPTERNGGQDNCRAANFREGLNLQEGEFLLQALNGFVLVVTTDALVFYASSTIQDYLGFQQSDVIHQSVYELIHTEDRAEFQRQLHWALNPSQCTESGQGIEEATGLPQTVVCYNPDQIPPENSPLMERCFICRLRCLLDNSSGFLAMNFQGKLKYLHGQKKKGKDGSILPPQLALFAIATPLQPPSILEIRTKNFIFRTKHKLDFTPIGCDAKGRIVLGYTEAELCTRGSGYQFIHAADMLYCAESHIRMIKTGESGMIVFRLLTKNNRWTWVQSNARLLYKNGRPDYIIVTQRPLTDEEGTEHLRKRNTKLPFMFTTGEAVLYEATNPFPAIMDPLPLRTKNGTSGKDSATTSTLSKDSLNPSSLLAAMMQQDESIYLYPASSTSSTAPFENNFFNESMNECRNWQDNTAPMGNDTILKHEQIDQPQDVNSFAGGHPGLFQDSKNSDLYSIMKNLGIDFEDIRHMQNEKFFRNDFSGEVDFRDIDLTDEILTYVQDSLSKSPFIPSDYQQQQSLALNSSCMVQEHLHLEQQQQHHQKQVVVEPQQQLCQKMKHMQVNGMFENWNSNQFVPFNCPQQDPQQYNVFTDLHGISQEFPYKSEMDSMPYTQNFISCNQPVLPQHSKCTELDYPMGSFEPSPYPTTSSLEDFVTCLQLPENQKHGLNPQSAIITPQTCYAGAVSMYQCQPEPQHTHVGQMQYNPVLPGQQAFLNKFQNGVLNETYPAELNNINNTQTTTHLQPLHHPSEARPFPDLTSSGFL
Chain of Peroxisome proliferator-activated receptor gamma (Homo sapiens) (P37231 whole entry, looked up): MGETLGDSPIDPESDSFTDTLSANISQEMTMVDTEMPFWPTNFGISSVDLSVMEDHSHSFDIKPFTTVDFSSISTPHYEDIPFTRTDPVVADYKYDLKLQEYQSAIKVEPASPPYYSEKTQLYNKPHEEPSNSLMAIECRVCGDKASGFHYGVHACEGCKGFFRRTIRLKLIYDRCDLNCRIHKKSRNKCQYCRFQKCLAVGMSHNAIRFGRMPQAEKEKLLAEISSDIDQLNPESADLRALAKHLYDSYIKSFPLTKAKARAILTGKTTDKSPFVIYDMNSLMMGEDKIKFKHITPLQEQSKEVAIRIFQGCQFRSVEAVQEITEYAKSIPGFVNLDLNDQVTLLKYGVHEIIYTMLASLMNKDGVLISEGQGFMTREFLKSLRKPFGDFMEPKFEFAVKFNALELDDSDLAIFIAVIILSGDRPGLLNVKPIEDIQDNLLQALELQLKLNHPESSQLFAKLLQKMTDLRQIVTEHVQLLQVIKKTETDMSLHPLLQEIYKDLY

Regarding `C#CC1(O)CCCCC1`, the Potency result in assay [1], in assay [2], in assay [3], in assay [4], in assay [5] and in [6] was “inactive” throughout. Also, the Potency result in assay [7], in [8], in [9], in [10], in [11] and in [12] was “inactive” throughout. For the same compound, the Potency entry in assay [13] and in assay [14] was “inactive” in each case.
For the compound `CCCCN(CCCC)C(=S)S`, the Potency entry in assay [1], in assay [2], in [3], in assay [4], in assay [6] and in assay [7] was “inactive” in each case. Moreover, the Potency entry in assay [8], in [9], in [11], in assay [12], in [13] and in assay [14] was “inactive” throughout.
On to `CCOC(=O)Cc1ccccc1`, for which the Potency result in [1], in assay [2], in [3], in [4], in assay [6] and in [7] was “inactive” in each case. Besides, the Potency entry in [8], in assay [9], in assay [10], in [11], in assay [15] and in assay [16] was “inactive” in each case. For the same compound, the Potency result in assay [17], in [13], in [18], in assay [19] and in assay [20] was “inactive” throughout.
Take `CCC(C)Br` (configuration not stated): the Potency entry in assay [1], in assay [2], in [3], in [4], in assay [5] and in assay [6] was “inactive” throughout. Further, the Potency entry in [7], in assay [8], in assay [10], in assay [11], in assay [15] and in assay [12] was “inactive” throughout. Besides, the Potency entry in assay [16], in assay [13], in assay [14], in [19] and in assay [20] was “inactive” in each case.
For `Cc1c([N+](=O)[O-])cc2c(c1[N+](=O)[O-])C(C)(C)CC2(C)C`, the Potency result in [1], in assay [2], in assay [3], in [4], in assay [5] and in assay [6] was “inactive” in each case. The Potency entry in assay [8], in assay [9], in assay [10], in assay [12], in [16] and in assay [13] was “inactive” throughout. In addition, the Potency entry in assay [20] was “inactive”.
Consider `N#Cc1sc2c(=O)c3ccccc3c(=O)c=2sc1C#N`, for which the Potency in [1] is 4.33 µM (active); in assay [2], 1.93 µM (active); in assay [3], 6.86 µM (active); in assay [5], 12.3 µM (active); in [6], 19.5 µM (active); in [8], 8.63 µM (active). The Potency was 1.95 µM (active) in [9]; 7.76 µM (active) in assay [11]; 12.3 µM (active) in assay [12]; 34.7 µM (active) in assay [13]; 34.7 µM (active) in assay [14]. The Potency result in [4] and in [18] was “inactive” each time.
`CC(C)Br`: the Potency entry in assay [1], in assay [2], in assay [3], in assay [4], in [5] and in assay [6] was “inactive” in each case. Further, the Potency entry in [7], in assay [8], in assay [10], in [11], in assay [12] and in assay [17] was “inactive” throughout. The Potency result in [13], in assay [14], in assay [19] and in assay [20] was “inactive” each time.
For the compound `CC1CN1` (configuration not stated), the Potency result in assay [1], in [2], in assay [3], in assay [4], in assay [6] and in assay [7] was “inactive” in each case. The Potency result in [8], in assay [9], in [10], in assay [11], in [15] and in assay [12] was “inactive” throughout. The Potency result in assay [16], in assay [13] and in assay [14] was “inactive” throughout.
